Records with an inconclusive call do not appear. Activity calls are given as the source filed them. How the source made its calls, unless noted: active means hit-call score of the fitted dose curve at least 0.9, where 1 is the maximum; inconclusive means response in the unintended direction; inactive means score below 0.9.
Molecular target: Hepatocyte nuclear factor 4-alpha (Homo sapiens) (UniProt P41235)
Assay: ATG_HNF4a_TRANS: Attagene TRANS-FACTORIAL HepG2 Assay for human Hepatocyte Nuclear Factor 4 alpha (HNF4a) (AID 2282982)
Details: HepG2 HNF4a transactivation reporter, mRNA readout
Summary of the method: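 HepG2 cells transiently transfected with HNF4a-Gal4 chimera and GAL4-UAS reporter units, dosed for 24 h. Reporter mRNA measured by RT-PCR, fluorescent primer extension and capillary electrophoresis; gain-of-signal fitted relative to DMSO.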

Hepatocyte nuclear factor 4-alpha (Homo sapiens), sequence (P41235 whole entry, looked up): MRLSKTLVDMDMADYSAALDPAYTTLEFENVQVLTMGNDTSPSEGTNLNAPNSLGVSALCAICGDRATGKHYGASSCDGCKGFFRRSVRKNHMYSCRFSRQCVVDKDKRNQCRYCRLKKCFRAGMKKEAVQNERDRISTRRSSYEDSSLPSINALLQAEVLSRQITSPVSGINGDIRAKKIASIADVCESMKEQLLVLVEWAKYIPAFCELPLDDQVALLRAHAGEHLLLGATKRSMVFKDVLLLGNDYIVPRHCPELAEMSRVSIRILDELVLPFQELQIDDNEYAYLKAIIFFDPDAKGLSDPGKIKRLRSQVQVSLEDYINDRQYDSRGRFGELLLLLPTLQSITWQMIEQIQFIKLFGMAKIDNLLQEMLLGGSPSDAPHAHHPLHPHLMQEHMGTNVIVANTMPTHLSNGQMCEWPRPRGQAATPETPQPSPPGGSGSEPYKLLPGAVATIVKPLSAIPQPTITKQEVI

Row | Compound | outcome
1 | ClC1=C(Cl)[C@]2(Cl)[C@H]3[C@H]([C@@H]4C=C[C@H]3C4)[C@@]1(Cl)C2(Cl)Cl | inactive
2 | OCCOCCO | inactive
3 | CCC12COCN1COC2 | inactive
4 | CCOC(=O)[C@]1(c2ccccc2)Oc2ccccc2[C@@H]1N | inactive
5 | CCCCCCCCOC(=O)c1ccc(C(=O)OCCCCCCCC)c(C(=O)OCCCCCCCC)c1 | inactive
6 | CN(C)c1ccc(C(=O)c2ccc(N(C)C)cc2)cc1 | inactive
7 | O=P(OCCCl)(OCCCl)OCCCl | inactive
8 | O=Cc1ccco1 | inactive
9 | c1ccc(NNc2ccccc2)cc1 | inactive

Tested on: not listed separately
Assay: ATG_M_06_TRANS: Attagene TRANS-FACTORIAL HepG2 Assay for M06 Transcription Factor (Internal Marker) (AID 2282983)
Details: HepG2 Attagene TRANS M06 internal marker reporter
Summary of the method: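 After a 24 h chemical treatment of transfected HepG2, RNA underwent DNase I treatment, reverse transcription and reporter-specific PCR; labelled, HpaI-digested products were sized by capillary electrophoresis. Signal increase relative to DMSO defined activity.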

Row | Compound | outcome
10 | Clc1ccc(C(c2ccc(Cl)cc2)C(Cl)(Cl)Cl)cc1 | inactive
11 | Nc1ccc(Oc2ccc(N)cc2)cc1 | inactive
12 | CCCCCOC(=O)c1ccccc1C(=O)OCCCCC | inactive
13 | CC(C)(C)C(O)(CCc1ccc(Cl)cc1)Cn1cncn1 (centres undefined) | inactive
14 | Brc1ccc(Oc2ccccc2)cc1 | inactive
15 | ClC1=C(Cl)C2(Cl)C3C(Cl)C=CC3C1(Cl)C2(Cl)Cl (centres undefined) | inactive
16 | CCC(C)c1ccc(O)cc1 (centres undefined) | inactive
17 | c1ccc2c(c1)oc1ccccc12 | inactive
18 | c1ccc2c(c1)-c1cccc3cccc-2c13 | inactive
19 | Nc1ccc(Cl)cc1N | inactive
20 | O=C(Nc1ccccc1)c1ccccc1I | inactive
21 | CN(C)C(=O)Nc1ccc(Cl)cc1 | inactive
22 | Clc1ccc(C(c2ccc(Cl)cc2)C(Cl)Cl)cc1 | inactive
23 | Nc1ccc(Cc2ccc(N)cc2)cc1 | inactive
24 | Cc1cccc(N)c1N | inactive
25 | Oc1ccccc1Cl | inactive
26 | CC(C)COC(=O)c1ccccc1C(=O)OCC(C)C | inactive
27 | O=[N+]([O-])c1ccc(Oc2ccc(Cl)cc2Cl)cc1 | inactive
28 | N#CC(Br)Br | inactive

Tested on: not listed separately
Assay: ATG_M_32_TRANS: Attagene TRANS-FACTORIAL HepG2 Assay for M32 Transcription Factor (Internal Marker) (AID 2282984)
Details: HepG2 Attagene TRANS M32 internal marker reporter
Summary of the method: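 HepG2 cells transiently transfected with GAL4-UAS reporter units, dosed for 24 hours. Reporter mRNA quantified by RT-PCR, 6-FAM labelling, HpaI digestion and capillary electrophoresis; internal-marker signal fitted upward relative to DMSO.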

Row | Compound | outcome
29 | Clc1ccc(C(c2ccc(Cl)cc2)C(Cl)(Cl)Cl)cc1 | inactive
30 | Nc1ccc(Oc2ccc(N)cc2)cc1 | inactive
31 | CCCCCOC(=O)c1ccccc1C(=O)OCCCCC | inactive
32 | CC(C)(C)C(O)(CCc1ccc(Cl)cc1)Cn1cncn1 (centres undefined) | inactive
33 | OCCOCCO | inactive
34 | ClC1=C(Cl)C2(Cl)C3C(Cl)C=CC3C1(Cl)C2(Cl)Cl (centres undefined) | inactive
35 | CCC(C)c1ccc(O)cc1 (centres undefined) | inactive
36 | c1ccc2c(c1)oc1ccccc12 | inactive
37 | Nc1ccc(Cl)cc1N | inactive
38 | O=C(Nc1ccccc1)c1ccccc1I | inactive
39 | CN(C)C(=O)Nc1ccc(Cl)cc1 | inactive
40 | CN(C)c1ccc(C(=O)c2ccc(N(C)C)cc2)cc1 | inactive
41 | Clc1ccc(C(c2ccc(Cl)cc2)C(Cl)Cl)cc1 | inactive
42 | Nc1ccc(Cc2ccc(N)cc2)cc1 | inactive
43 | Cc1cccc(N)c1N | inactive
44 | O=P(OCCCl)(OCCCl)OCCCl | inactive
45 | c1ccc(NNc2ccccc2)cc1 | inactive
46 | Oc1ccccc1Cl | inactive
47 | CC(C)COC(=O)c1ccccc1C(=O)OCC(C)C | inactive
48 | O=[N+]([O-])c1ccc(Oc2ccc(Cl)cc2Cl)cc1 | inactive
49 | N#CC(Br)Br | inactive

Molecular target: Nuclear receptor subfamily 4 group A member 2 (Homo sapiens) (UniProt P43354)
Assay: ATG_NURR1_TRANS: Attagene TRANS-FACTORIAL HepG2 Assay for human Nuclear Receptor Related Protein 1 (NURR1) (AID 2282985)
Details: HepG2 Attagene TRANS reporter, mRNA readout
Summary of the method: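 HepG2 cells transiently transfected with NURR1-Gal4 chimera and GAL4-UAS reporter units; after 24 hr compound exposure, reporter mRNA quantified by RT-PCR and capillary electrophoresis; gain of signal fitted against DMSO.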

Nuclear receptor subfamily 4 group A member 2 (Homo sapiens), sequence (P43354 whole entry, looked up): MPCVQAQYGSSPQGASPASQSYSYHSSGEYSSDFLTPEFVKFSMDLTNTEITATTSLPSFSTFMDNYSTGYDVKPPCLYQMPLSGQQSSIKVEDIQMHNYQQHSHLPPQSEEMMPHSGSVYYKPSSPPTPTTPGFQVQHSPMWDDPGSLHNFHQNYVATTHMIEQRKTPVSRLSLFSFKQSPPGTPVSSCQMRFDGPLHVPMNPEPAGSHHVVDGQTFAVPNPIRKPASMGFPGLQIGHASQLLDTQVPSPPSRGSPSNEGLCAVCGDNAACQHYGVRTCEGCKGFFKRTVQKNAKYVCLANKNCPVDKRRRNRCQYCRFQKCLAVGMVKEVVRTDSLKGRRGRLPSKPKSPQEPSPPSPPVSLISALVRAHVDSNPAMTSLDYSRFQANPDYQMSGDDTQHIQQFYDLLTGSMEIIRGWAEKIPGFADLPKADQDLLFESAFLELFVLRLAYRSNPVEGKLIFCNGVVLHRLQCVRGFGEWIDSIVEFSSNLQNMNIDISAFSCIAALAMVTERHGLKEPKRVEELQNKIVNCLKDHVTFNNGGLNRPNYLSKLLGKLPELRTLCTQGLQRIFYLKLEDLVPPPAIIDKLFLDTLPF

Row | Compound | outcome | AC50
50 | Clc1ccc(C(c2ccc(Cl)cc2)C(Cl)(Cl)Cl)cc1 | inactive | –
51 | Nc1ccc(Oc2ccc(N)cc2)cc1 | inactive | –
52 | ClC1=C(Cl)[C@]2(Cl)[C@H]3[C@H]([C@@H]4C=C[C@H]3C4)[C@@]1(Cl)C2(Cl)Cl | inactive | –
53 | CCCCCOC(=O)c1ccccc1C(=O)OCCCCC | inactive | –
54 | Brc1ccc(Oc2ccccc2)cc1 | inactive | –
55 | CCC(C)c1ccc(O)cc1 (centres undefined) | inactive | –
56 | c1ccc2c(c1)oc1ccccc12 | inactive | –
57 | c1ccc2c(c1)-c1cccc3cccc-2c13 | – | 160 µM (active)
58 | Nc1ccc(Cl)cc1N | inactive | –
59 | CCOC(=O)[C@]1(c2ccccc2)Oc2ccccc2[C@@H]1N | inactive | –
60 | CCCCCCCCOC(=O)c1ccc(C(=O)OCCCCCCCC)c(C(=O)OCCCCCCCC)c1 | inactive | –
61 | Clc1ccc(C(c2ccc(Cl)cc2)C(Cl)Cl)cc1 | inactive | –
62 | Cc1cccc(N)c1N | inactive | –
63 | O=Cc1ccco1 | inactive | –
64 | Oc1ccccc1Cl | inactive | –
65 | CC(C)COC(=O)c1ccccc1C(=O)OCC(C)C | inactive | –
66 | O=[N+]([O-])c1ccc(Oc2ccc(Cl)cc2Cl)cc1 | inactive | –

Molecular target: Transcriptional activator Myb (Homo sapiens) (UniProt P10242)
Assay: ATG_Myb_CIS: Attagene CIS-FACTORIAL HepG2 Assay for human Myeloblastosis (Myb) Proto-Oncogene Transcription Factor (AID 2282986; active means hit-call score of the fitted dose curve at least 0.9, where 1 is the maximum; inactive means score below 0.9)
Details: HepG2 Attagene CIS-FACTORIAL Myb reporter transcription; actives raise or lower the signal
Summary of the method: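 Reporter transcript levels, quantified by fluorescent RT-PCR and capillary electrophoresis, serve as the read-out. Transfected HepG2 cells carrying cis-promoter reporter units are dosed for 24 hours, and curves are fitted bidirectionally against DMSO controls.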

Transcriptional activator Myb (Homo sapiens), sequence (P10242 whole entry, looked up): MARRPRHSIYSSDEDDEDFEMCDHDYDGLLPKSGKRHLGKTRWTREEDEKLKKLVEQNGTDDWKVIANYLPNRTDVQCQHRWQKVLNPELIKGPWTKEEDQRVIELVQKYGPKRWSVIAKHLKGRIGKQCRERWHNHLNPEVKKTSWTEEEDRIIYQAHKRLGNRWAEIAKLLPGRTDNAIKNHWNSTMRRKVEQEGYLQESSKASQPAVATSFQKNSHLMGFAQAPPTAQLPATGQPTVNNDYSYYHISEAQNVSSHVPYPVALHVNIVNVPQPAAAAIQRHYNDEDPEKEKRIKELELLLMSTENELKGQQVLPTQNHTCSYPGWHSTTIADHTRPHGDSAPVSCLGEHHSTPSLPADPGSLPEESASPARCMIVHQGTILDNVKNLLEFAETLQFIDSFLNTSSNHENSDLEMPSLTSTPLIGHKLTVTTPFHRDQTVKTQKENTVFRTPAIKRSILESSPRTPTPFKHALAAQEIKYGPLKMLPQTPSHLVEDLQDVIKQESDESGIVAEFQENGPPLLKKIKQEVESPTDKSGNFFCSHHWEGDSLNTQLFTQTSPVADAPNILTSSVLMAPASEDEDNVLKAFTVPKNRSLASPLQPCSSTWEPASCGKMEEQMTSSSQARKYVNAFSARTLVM

Row | Compound | outcome
67 | Clc1ccc(C(c2ccc(Cl)cc2)C(Cl)(Cl)Cl)cc1 | inactive
68 | Nc1ccc(Oc2ccc(N)cc2)cc1 | inactive
69 | ClC1=C(Cl)[C@]2(Cl)[C@H]3[C@H]([C@@H]4C=C[C@H]3C4)[C@@]1(Cl)C2(Cl)Cl | inactive
70 | CCCCCOC(=O)c1ccccc1C(=O)OCCCCC | inactive
71 | CC(C)(C)C(O)(CCc1ccc(Cl)cc1)Cn1cncn1 (centres undefined) | inactive
72 | OCCOCCO | inactive
73 | Brc1ccc(Oc2ccccc2)cc1 | inactive
74 | ClC1=C(Cl)C2(Cl)C3C(Cl)C=CC3C1(Cl)C2(Cl)Cl (centres undefined) | inactive
75 | CCC(C)c1ccc(O)cc1 (centres undefined) | inactive
76 | c1ccc2c(c1)oc1ccccc12 | inactive
77 | CCC12COCN1COC2 | inactive
78 | c1ccc2c(c1)-c1cccc3cccc-2c13 | inactive
79 | Nc1ccc(Cl)cc1N | inactive
80 | O=C(Nc1ccccc1)c1ccccc1I | inactive
81 | CCOC(=O)[C@]1(c2ccccc2)Oc2ccccc2[C@@H]1N | inactive
82 | CN(C)C(=O)Nc1ccc(Cl)cc1 | inactive
83 | CCCCCCCCOC(=O)c1ccc(C(=O)OCCCCCCCC)c(C(=O)OCCCCCCCC)c1 | inactive
84 | CN(C)c1ccc(C(=O)c2ccc(N(C)C)cc2)cc1 | inactive
85 | Clc1ccc(C(c2ccc(Cl)cc2)C(Cl)Cl)cc1 | inactive
86 | Nc1ccc(Cc2ccc(N)cc2)cc1 | inactive
87 | Cc1cccc(N)c1N | inactive
88 | O=P(OCCCl)(OCCCl)OCCCl | inactive
89 | O=Cc1ccco1 | inactive
90 | c1ccc(NNc2ccccc2)cc1 | inactive
91 | Oc1ccccc1Cl | inactive
92 | CC(C)COC(=O)c1ccccc1C(=O)OCC(C)C | inactive
93 | O=[N+]([O-])c1ccc(Oc2ccc(Cl)cc2Cl)cc1 | inactive
94 | N#CC(Br)Br | inactive

Source: PubChem BioAssay (EPA / NIEHS)
